The values that follow come from PubChem BioAssay (NCI).

Compounds without any hit were thinned out: in the full panel of roughly 83,000, 20% have a hit.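 Single-dose data. Exposure time 48 hours. Values below 10 considered active.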 Values without a mark were called inactive. Calls of active or inactive are those of the source.

Among the test systems are NCI-H23 lung; NCI-H226 lung; NCI-H322M lung; HOP-62 NSCLC; NCI-H460 lung; HOP-92 NSCLC; NCI-H522 lung; A549/ATCC NSCLC; 786-0 renal; COLO 205 colon; DU-145 prostate; K-562 leukemia; MALME-3M melanoma; MDA-MB-231 breast; RXF 393 renal; SF-268 CNS; SF-295 CNS; SF-539 CNS; UACC-257 melanoma; M14 melanoma.
Common to all, as to assay: NCI-60 one-dose screen, 48 h (100 = growth as untreated, 0 = no growth, -100 = all killed)
Holding throughout (details): 10 µM unless noted

For `CN1CCN(CCCOc2ccc3ncnc(Nc4ccc(Oc5cccc(F)c5)c(Cl)c4)c3c2)CC1`, the growth is 50.8% in the experiment with NCI-H23 lung; 88.4% with NCI-H226 lung; 22.1% with NCI-H322M lung; 48.7% with HOP-62 NSCLC; -62.8% (active) in the experiment with NCI-H460 lung; 31.4% in the experiment on HOP-92 NSCLC. Besides, the growth in the experiment with NCI-H522 lung is 22%; with A549/ATCC NSCLC it was 21.1%; with 786-0 renal it was -3.9% (active); with COLO 205 colon it was -37% (active); in the experiment with DU-145 prostate it was 15.2%; in the experiment on K-562 leukemia it was -30% (active). For the same compound, the growth in the experiment with MALME-3M melanoma is -72.4% (active); with MDA-MB-231 breast it was -65.4% (active); with RXF 393 renal it was -55.7% (active); in the experiment with SF-268 CNS, 40.5%; in the experiment on SF-295 CNS it was -35% (active); in the experiment with SF-539 CNS, -75.1% (active). Also, the growth with UACC-257 melanoma is -59.6% (active); in the experiment with M14 melanoma, -75.7% (active).

`CN1CCN(Cc2ccc(NC(=O)c3cncc(C#Cc4cncc5ncccc45)c3)cc2C(F)(F)F)CC1`: the growth is 15% with NCI-H23 lung; 12.7% with NCI-H226 lung; 18% in the experiment on NCI-H322M lung; 10.4% in the experiment on HOP-62 NSCLC; -47.3% (active) in the experiment on NCI-H460 lung; -34.9% (active) with HOP-92 NSCLC. The growth in the experiment on NCI-H522 lung was 19.7%; with A549/ATCC NSCLC, 17.7%; in the experiment on 786-0 renal, 38.3%; in the experiment with COLO 205 colon, -23% (active); in the experiment on DU-145 prostate, 34.4%; in the experiment on K-562 leukemia, -8.35% (active). Moreover, the growth was -14.4% (active) in the experiment on MALME-3M melanoma; 5.93% (active) in the experiment on MDA-MB-231 breast; 8.21% (active) with RXF 393 renal; 33.7% in the experiment on SF-268 CNS; 32.9% in the experiment with SF-295 CNS; -31.8% (active) with SF-539 CNS. The growth is 6.41% (active) in the experiment with UACC-257 melanoma and -51.1% (active) in the experiment with M14 melanoma.

Regarding `CCOC(=O)CSc1nc2sc3c(c2c(=O)n1-c1ccc([N+](=O)[O-])cc1)CCCCC3`, the growth was 74.5% in the experiment on NCI-H23 lung; 98.8% in the experiment on NCI-H226 lung; 77.2% with NCI-H322M lung; 47.7% with HOP-62 NSCLC; 48.1% with NCI-H460 lung; 80.3% in the experiment with HOP-92 NSCLC. Besides, the growth in the experiment with NCI-H522 lung was 68.8%; with A549/ATCC NSCLC, 66.1%; in the experiment on 786-0 renal, 71.3%; in the experiment with COLO 205 colon, 82.8%; with DU-145 prostate it was 63.5%; with K-562 leukemia, 75.2%. Further, the growth in the experiment on MALME-3M melanoma was 77.7%; with MDA-MB-231 breast, 50.4%; in the experiment with RXF 393 renal, 76.8%; in the experiment on SF-268 CNS it was 71.2%; in the experiment with SF-295 CNS, 59.3%; in the experiment with SF-539 CNS, 58.3%. Further, the growth was 89% in the experiment with UACC-257 melanoma and 75.3% in the experiment with M14 melanoma.

With `C[N+](C)(C/C=C/c1ccccc1)Cc1ccccc1`, the growth in the experiment with NCI-H23 lung is 85.2%; in the experiment with NCI-H226 lung, 93.1%; in the experiment on NCI-H322M lung, 89.7%; with HOP-62 NSCLC, 96.7%; in the experiment on NCI-H460 lung, 102%; with HOP-92 NSCLC, 104%. The growth is 90.7% with NCI-H522 lung; 94.4% in the experiment on A549/ATCC NSCLC; 99.1% in the experiment with 786-0 renal; 104% with COLO 205 colon; 102% in the experiment on DU-145 prostate; 110% in the experiment on K-562 leukemia. The growth in the experiment on MALME-3M melanoma is 86.8%; in the experiment with MDA-MB-231 breast, 102%; with RXF 393 renal, 99.2%; in the experiment on SF-268 CNS it was 90.3%; in the experiment with SF-295 CNS, 93.5%; with SF-539 CNS, 93.9%. In addition, the growth was 97.7% in the experiment on UACC-257 melanoma and 85.6% with M14 melanoma.

On to `CCCCc1oc2ccccc2c1C(=O)c1ccc(O)cc1`, for which the growth in the experiment with NCI-H23 lung was -5.52% (active); in the experiment with NCI-H226 lung, 92.8%; with NCI-H322M lung, 85.1%; in the experiment on HOP-62 NSCLC, 79.3%; with NCI-H460 lung, 84.4%; in the experiment with HOP-92 NSCLC, 68.2%. For the same compound, the growth is 66.7% in the experiment with NCI-H522 lung; 76.6% in the experiment on A549/ATCC NSCLC; 79.5% with 786-0 renal; 118% in the experiment with COLO 205 colon; 101% with DU-145 prostate; 37.8% with K-562 leukemia. Besides, the growth is 85.4% with MALME-3M melanoma; 79.1% in the experiment on MDA-MB-231 breast; 72.7% in the experiment with RXF 393 renal; 94.2% in the experiment with SF-268 CNS; 175% in the experiment on SF-295 CNS; 82.5% in the experiment on SF-539 CNS. Also, the growth in the experiment with UACC-257 melanoma was 76.8%; with M14 melanoma it was 92.2%.

For `CCOC(=O)n1cc(-c2nonc2-c2cn(C)c3ccccc23)c2ccccc21`, the growth in the experiment on NCI-H23 lung is 55%; in the experiment on NCI-H226 lung it was 75.4%; in the experiment with NCI-H322M lung, 44%; with HOP-62 NSCLC it was 34.5%; in the experiment with NCI-H460 lung it was 14.5%; in the experiment on HOP-92 NSCLC, 54.4%. The growth in the experiment on NCI-H522 lung is 18.4%; in the experiment with A549/ATCC NSCLC it was 40.1%; in the experiment with 786-0 renal it was 48%; in the experiment on COLO 205 colon, 24.3%; in the experiment with DU-145 prostate it was 57.2%; in the experiment with K-562 leukemia, 11.2%. The growth was 41% with MALME-3M melanoma; 46% with MDA-MB-231 breast; 63.5% with RXF 393 renal; 54% in the experiment on SF-268 CNS; 27.8% in the experiment with SF-295 CNS; 21.9% in the experiment on SF-539 CNS. The figures for the growth with UACC-257 melanoma and in the experiment with M14 melanoma were 68.9% and 21.5%, respectively.

Consider `COc1cc2c(c(OC)c1OC)C(=O)CC(c1cccc(NC(=O)c3ccccc3Br)c1)O2` (stereo not given), for which the growth was 98.4% with NCI-H23 lung; 84.8% in the experiment with NCI-H226 lung; 96% in the experiment on NCI-H322M lung; 97.4% with HOP-62 NSCLC; 90.4% with NCI-H460 lung; 65.2% in the experiment on HOP-92 NSCLC. The growth was 66.7% with NCI-H522 lung; 88.1% in the experiment on A549/ATCC NSCLC; 103% in the experiment with 786-0 renal; 116% with COLO 205 colon; 97.1% in the experiment on DU-145 prostate; 70.2% in the experiment on K-562 leukemia. Also, the growth in the experiment on MALME-3M melanoma is 105%; in the experiment with MDA-MB-231 breast, 98.6%; in the experiment with RXF 393 renal, 99.4%; in the experiment with SF-268 CNS, 90.5%; in the experiment on SF-295 CNS, 92.5%; in the experiment on SF-539 CNS it was 96.5%. Further, the growth in the experiment with UACC-257 melanoma was 90.1%; in the experiment on M14 melanoma, 97.8%.
